Bioassay records from PubChem BioAssay.
Shiga inhibitor – Shiga toxin inhibition | inhibition, % at 38.7 µM | 9.2% of 290,000 active | AID 2315 | Vero cells, Shiga toxin protein synthesis inhibition reporter; in the data active = inhibition mostly above about 28%, no sharp cut-off; inactive = mostly below about 43%; also: 0% is about no effect
CHX counter – affects cycloheximide protein synthesis inhibition readout, counter-screen; cell reporter, cycloheximide protein synthesis inhibition counterscreen; max response, %; 12% of 300,000 active; AID 2314; in the data active = max response mostly above about 13%, no sharp cut-off; inactive = mostly below about 14%; also: read at 38.3 µM for the half of the compounds with a filed dose; 0% is about no effect
Pf growth 48h – P. falciparum growth inhibition at 48 hours (one generation); P. falciparum luciferase growth in erythrocytes, 48 h; Potency, µM (top dose mostly 28.7 µM), without a hit: at the highest dose activity change, negative = inhibition, most hits filed as inhibitors; 5.9% of 310,000 active; also: potency is read from the fitted curve at half-maximal effect; % is scaled to controls: 0 for no effect and ±100 for the full control effect
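Cell-based growth assay: transgenic P. falciparum expressing firefly luciferase, cultured in red cells within RPMI 1640 containing 0.5% w/v Albumax, 24 mM bicarbonate and gentamycin. A drop in luciferase activity indicates inhibition.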
AMA1-RON2 inh – disrupts binding of P. falciparum AMA1 to RON2; 0.2% of 360,000 active; AlphaScreen AMA1-biotinylated RON2 peptide binding; Potency, µM (titrated, usually from 58.2 µM), inactives show top-dose activity change, negative = inhibition, hits mostly inhibitors;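 also: potency is read from the fitted curve at half-maximal effect; 0% = vehicle wells and -100% = peptide control; nearly all actives have a fitted effect of over 45% in size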
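AMA1 (3D7) with his tag at 25 nM final met compounds first, then biotinylated RON2 peptide at 25 nM; detection used donor plus acceptor beads, 10 µg/mL apiece, read by AlphaScreen after 30 min at room temperature.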
SARS PLpro yeast – blocks SARS-CoV papain-like protease in a yeast assay | S. cerevisiae expressing SARS-CoV PLpro, growth rescue | Potency, µM (titrated, usually from 32.9 µM), for inactives: top-dose activity, positive = growth rescue, hits mostly activators | 0.19% of 330,000 active | AID 485353; calls by dose curve; also: potency is read from the fitted curve at half-maximal effect; 0% is about no effect; nearly all actives have a fitted effect of over 55% in size
Pf growth 96h – P. falciparum growth inhibition at 96 hours; P. falciparum luciferase reporter growth, 96 h; Potency, µM (series often up to 28.7 µM), without a hit: top-dose activity change, negative = inhibition, usual class: inhibitors; 6.9% of 320,000 active; AID 504834; also: potency is read from the fitted curve at half-maximal effect; % is scaled to controls: 0 for no effect and ±100 for the full control effect
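Readout is luminescence from an integrated firefly luciferase in P. falciparum. Red cells, 2% hematocrit and 0.05% parasitemia final, were cultured with compound through two parasite generations (96 hours) at 37 C, 5% CO2.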
Active calls of the source: *; ? = inconclusive; nt = no result given; [ ] = another dose, or the depositor's remark. Sampled rows, rich in hits. Any-hit rate of the full collection: about 19%. Unless noted, calls follow the shape of the dose curve; as a rule, active = well fitted curve in the direction sought with a large enough effect; inconclusive = small, poorly fitted or top-dose-only effect, or another doubt; inactive = no such curve, though single readings can be large; an effect the other way counts as inactive or inconclusive.

SMILES	Shiga inhibitor	CHX counter	Pf growth 48h	AMA1-RON2 inh	SARS PLpro yeast	Pf growth 96h
CCCS(=O)(=O)N1CCC(C(=O)NC2CCCC(C)C2C)CC1 (stereo not drawn)	29.2	9.6	16.7%	8.8%	0.2%	9.28µM*
COc1ccc(OC)c(S(=O)(=O)Nc2cc3c(cc2N2CCCC2)n(C)c(=O)c(=O)n3C)c1	-2.5	-4.0	?	-6.9%	0.2%	-22.8%
O=C(CC1C(=O)NCCN1Cc1cccc(C(F)(F)F)c1)NC1CCCCCC1 (stereo not drawn)	-32.1	-1.4	-7.9%	37.3%	0.9%	-6.3%
CCN(CC)C(=O)C(=O)N/N=C/c1cccc(Br)c1	-6.1	1.3	5.2%	0.0%	7.3%	9.3%
COC(=O)c1sccc1NC(=O)c1ccc(C)o1	-4.0	4.5	?	?	-5.4%	?
CC1CCC(NC(=O)c2cc3c(s2)CS(=O)(=O)C3)CC1 (stereo not drawn)	11.0	12.3	-8.9%	17.5%	1.0%	11.7µM*
O=C(NNC(=O)C1C2CCC(C2)C1C(=O)O)c1ccc(Br)o1 (stereo not drawn)	76.4*	42.0*	12.6%	nt	2.0%	35.8%
Cn1ccc(-c2ccccc2)n1	12.5	19.1*	4.4%	-7.9%	0.1%	1.65µM*
S=C(NCc1ccncc1)Nc1ccc(Br)cc1Cl	-8.4	12.1	-11.4%	4.9%	1.0%	-7.5%
N#C/C(=C\c1cccnc1)c1ccccn1	25.0	10.8*	4.0%	6.0%	-1.3%	?
CCOC(=O)C1(Cc2ccccc2)CCCN(C(=O)c2ccc(-n3ccnc3)cc2)C1 (stereo not drawn)	42.2*	25.8*	-28.5%	4.4%	18.2%	?
O=C(NCc1cccnc1)/C(=C\c1ccc(-c2ccc(Br)cc2)o1)S(=O)(=O)c1ccccc1	-14.5	-12.4	?	-16.1%	?	?
O=C(Nc1ccccc1C(F)(F)F)c1cc(-c2ccco2)on1	57.8*	11.8	36.3%	21.3%	-1.9%	6.9%
COc1cc(C)ccc1OCc1cc(C(=O)N(C)CCCN2CCOCC2)no1	95.9*	54.7*	2.5%	12.4%	1.3%	?
CC(=O)Nc1nc(C)c(-c2csc(Nc3ccc(O)cc3)n2)s1	33.2	14.7*	2.62µM*	14.8%	2.9%	?
N#CCc1ccc(NC(=O)/C=C/c2ccc([N+](=O)[O-])o2)cc1	56.3*	36.6*	-23.0%	-0.6%	-0.1%	-0.9%
CCOC(=O)CCNCc1ccc(F)cc1	-17.3	-1.9	26.9%	5.0%	-0.6%	24.4%
COc1cc(-c2nnc(SCc3c(F)cccc3Cl)o2)cc(OC)c1OC	11.2	8.8	?	10.5%	-15.4%	nt
CC(C)CNc1ncnc2c1ncn2[C@H]1CN(C2CCCC2)C[C@@H](CO)O1	nt	nt	nt	10.9%	nt	nt
COCCn1c(SCc2cc(C(C)=O)ccc2OC)nc2cc(Cl)ccc2c1=O	-6.9	-0.8	?	10.9%	-9.1%	?
CCCCN(CCCC)c1cc(C)nc(-c2ccccc2O)n1	-5.7	12.0	-10.0%	32.7%	-16.9%	?
COc1cccc(NC(=O)c2ccccc2-c2nc(-c3ccccc3)no2)c1	28.2	18.9*	-12.5%	1.5%	-5.6%	5.5%
O=C1C(CCc2ccccc2)ON=C(c2cnccn2)N1Cc1ccc(F)cc1 (stereo not drawn)	nt	nt	nt	40.2%	nt	nt
O=C(CNC(=O)c1ccccc1Cl)N/N=C/c1ccc2c(c1)OCO2	15.1	14.0	29.1%	-5.0%	1.3%	38.5%
O=C(O)c1cnn(-c2ccccc2)c1-c1ccncc1	17.6	-6.3	12.0%[0.00184 µM]	-4.8%	2.7%	-29.4%
SMILES	Shiga inhibitor	CHX counter	Pf growth 48h	AMA1-RON2 inh	SARS PLpro yeast	Pf growth 96h
Cc1ccc(S(=O)(=O)N2CCCC2CNC(=O)c2ccc(F)c(F)c2)cc1 (stereo not drawn)	nt	nt	10.4µM*	-8.6%	-0.7%	?
c1ccc(C2CCC3(CC2)Oc2ccccc2C2CC(c4cccnc4)=NN23)cc1 (stereo not drawn)	40.4*	27.4*	19.8%	nt	-40.6%	39.4%
Cc1ccc(N=C2NC(=O)/C(=C/c3cccnc3)S2)c(C)c1	-8.2	7.0	?	-17.2%	-1.7%	?
CCCc1ccc(-c2cc(C(=O)NN3CCOCC3)c3ccccc3n2)cc1	54.3	20.2*	89.3%	-0.6%	1.6%	257.1%
Clc1ccc(Cc2ccccn2)cc1	nt	nt	5.7%	20.3%	nt	12.3%
CCn1c(SCC(=O)Nc2ccc(F)cc2)nnc1-c1cnccn1	10.3	1.3	16.2%	4.7%	-0.1%	?
COc1ccc2c(CC(=O)Nc3ncc(C)s3)coc2c1	86.0*	32.9*	49.1%	15.8%	3.1%	113.4%
COc1ccc(NC(=O)CSc2nc(C)cc(C)n2)c([N+](=O)[O-])c1	-6.0	-2.0	-14.4%	-11.1%	1.5%	2.3%
Cn1c(CNc2ccc(O)cc2)nc2ccccc21	75.3*	19.4*	11.6%[0.00184 µM]	-24.2%	5.6%	-20.5%
COCCn1c(C)cc(/C=C(\C#N)C(=O)OCC(=O)Nc2ccc(S(N)(=O)=O)cc2)c1C	nt	nt	-29.7%	-7.3%	1.1%	?
COc1ccccc1CNC(=O)Cc1ccccc1	34.7*	35.2*	0.0%	2.0%	nt	-8.3%
CCCc1ccc(OC(=O)c2ccc(O)cc2Cl)cc1	96.1*	39.9*	254.8%	25.5%	-8.6%	24.3%
Cc1ccc(O)c(C=Nc2ccc3[nH]ncc3c2)c1	-5.7	-1.0	15.9%	2.3%	-24.9%	?
O=C1Nc2ccccc2C1(O)c1ccccc1 (stereo not drawn)	39.7	34.5	-1.0%	2.3%	-10.4%	0.104µM*
CCCCCNC(=O)CCc1ccccc1	13.5	13.3*	12.1%	-1.6%	5.4%	20.4%
CCN(CC)C(=O)CSc1nc2ccccc2c(=O)n1OC	-18.6	1.9	-23.2%	0.0%	-1.6%	13.1µM*
Cc1nn(CC(=O)OCC(=O)Nc2ccccc2[N+](=O)[O-])c(C)c1[N+](=O)[O-]	-8.6	-3.5	10.6%	-10.1%	4.4%	28.5%
O=C(NCC(F)(F)F)Nc1cccnc1	-2.5	-0.8	-19.1%	28.6%	-13.8%	14.7µM*
O=C(NCc1ccccc1)C(=O)NCC1CCCN1S(=O)(=O)c1cccs1 (stereo not drawn)	nt	nt	?	14.9%	4.5%	?
Cc1cc(Cl)ccc1NNC(=O)c1cccs1	17.4	2.4	-2.1%	20µM*	-2.7%	22.5%
O=C(c1cc2ccccc2o1)N(Cc1nnc(-c2ccccc2Cl)o1)C1CC1	nt	nt	11.5%	-11.2%	-3.3%	30.6%
O=c1[nH]c(N/N=C\c2ccc(F)cc2)nc2ccccc12	80.2*	34.1*	-48.7%	123.9%	-2.3%	?
